Measurements published in PubChem BioAssay AID493162 (ICCB-Longwood Screening Facility, Harvard Medical School, 2011).
In all, about 46,000 compounds went through this assay and about 430 (0.93%) were called active. This excerpt belongs to a sample that is enriched for actives. Unmarked numbers belong to inactive results. Cut-off read from the data, not from the text of the source: active = normalized absorbance mostly below about 85% (no sharp cut-off); inactive = mostly above about 86%.

tested on: Vaccinia virus DNA polymerase (E9) processive complex; assay: vaccinia E9 polymerase processive synthesis inhibitors, primary screen, biochemical, absorbance (AID 493162); conditions: in vitro processive DNA synthesis, absorbance read-out; hits give low values; concentration not given here

| SMILES | normalized absorbance |
| --- | --- |
| Cc1ccc(/C=C/C(=O)NCC2CCCO2)o1 (stereo not drawn) | 89.2% |
| Cc1ccc2cccc(SCc3ccc(Br)cc3)c2n1 | 99.8% |
| CC(c1ccco1)N(C(=O)c1cccnc1Cl)c1ccccn1 (stereo not drawn) | 97.4% |
| Cc1cc(-c2cn(/N=C/c3ccc(Cl)cc3Cl)c(N)n2)c(C)s1 | 97.6% |
| O=C(O)c1ccccc1-c1ccccc1C(=O)Nc1nccs1 | 70.1% |
| c1ccc(-c2cc(NCC3CC3)n3cnnc3n2)cc1 | 98.2% |
| O=C(N=C1SC2CS(=O)(=O)CC2N1c1ccccc1)c1ccccc1 (stereo not drawn) | 112% |
| CC(C)Nc1nc(-c2ccccc2O)nc2ccccc12 | 102% |
| Cc1c(C(=O)NCCCN2CCCCCC2)oc2ccc3nc(N(C)C)sc3c12 | 64.3% (active) |
| CN1CCN(c2nc(NCC3CCCO3)c3ccccc3n2)CC1 (stereo not drawn) | 98.7% |
| CCOc1ncccc1C(=O)Nc1cccc(C(F)(F)F)c1 | 102% |
| CC[n+]1c(C)n(-c2ccccc2)c2ccc(N)cc21 | 99.4% |
| CC(=O)Nc1ccc(C2N3CCCN23)cc1 (stereo not drawn) | 100% |
| c1ccc2c(c1)[I+]c1ccccc1-2 | 15.1% (active) |
| COc1ccc(C2=NS(=O)(=O)N(C)C(C(=O)N(C)Cc3ccccc3)=C2)cc1 | 86.6% |
| CCN1C(=O)/C(=C/C=C/c2ccco2)C(=O)NC1=S | 64.7% (active) |
| OC1CCN(c2ncc(C(F)(F)F)cc2Cl)CC1 | 105% |
| Clc1ccc(-c2ncc3ccccn23)c(Cl)c1 | 101% |
| CC(O)CNC(=O)c1sc2ccccc2c1Cl (stereo not drawn) | 95.9% |
| C/C(CCc1ccc2c(c1)OCO2)=N\N1C(=N)SC(C(=O)Nc2ccc(C(=O)O)cc2)CC1=O (stereo not drawn) | 100% |
| Cc1ccccc1NC1=NC2(CCCCC2)N=C(N)N1 | 100% |
| Nc1[nH]c(=S)sc1C(=O)Nc1nccs1 | 58.3% (active) |
| Cc1cc(Nc2ccc(Cl)cc2)n2c(nc3ccccc32)c1C#N | 100% |
| COc1ccc(NS(=O)(=O)c2ccc(Oc3c(C#N)cccc3C#N)cc2)cc1 | 104% |
| CCOC(=O)Cc1nc(N)ncc1C(=O)OCC | 101% |
| COc1ccc(-c2nc(NCC3CCCO3)c3ccccc3n2)cc1 (stereo not drawn) | 66.4% (active) |
| O=C(NCc1cccnc1)c1cc(-c2ccccn2)nc2ccccc12 | 102% |
| O=C(O)c1ccc(NC(=O)C23CC4CC(CC(C4)C2)C3)cc1 | 95.6% |
